Results on five compounds are retold here after PubChem BioAssay (NCATS).

The nature of assay [1]: AP1 Signaling Pathway (AID 357).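 Further: ME-180 reporter cells stimulated with EGF at its EC50 level; on the % scale 0 is the no-effect control and ±100 the full control effect.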 The following applies: ME-180 AP-1-bla reporter, EGF-induced, beta-lactamase ratio, 5 h. In outline: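 In this screen, ME-180 cells in Opti-MEM with 0.5% dialyzed FBS received EC50 EGF and compound titrations for 5 h. AP-1 reporter beta-lactamase was detected via CCF4 ratio, giving AC50 for positive and negative modulators.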
Assay [2] addresses Cytochrome P450 1A2 (Homo sapiens) (UniProt P05177). Briefly: p450-cyp1a2 (AID 410; calls by dose curve; further: potency means the concentration at half of the fitted maximal effect;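 on activity change, negative = inhibition: -100% = full effect of reference inhibitor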). The following applies: recombinant CYP1A2, luciferin-ME demethylation, luminescence; series mostly up to 25.6 µM. In outline: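 Luminescent demethylation readout: Luciferin-ME (100uM, equal to Km) turned over by 20nM CYP1A2 for 60 min at room temperature after NADPH regeneration addition, following 10 min compound preincubation. Normalization used 57 uM furafylline as full inhibition.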

The nature of assay [3]: Stat Signaling Pathway (AID 446).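 Further: ME-180 cervical cancer cells given 40 pM IL-6 alongside compound; SIE-controlled beta-lactamase reporter measured as 460/530 nm FRET emission ratio; on the % scale 0 is the no-effect control and ±100 the full control effect.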 The following applies: ME-180 (cervical carcinoma) SIE beta-lactamase reporter, IL-6 stimulated, 5 h. In outline: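 FRET read-out (405 nm excitation, 460/530 nm emission) of a beta-lactamase reporter under a STAT-inducible element in ME-180 cervical carcinoma cells. Cells with compound receive 40 pM IL-6 for 5 h. Values are normalised to AC90 stimulation and AC90 JAK-inhibitor controls.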

Assay [4] has as its target Glucocorticoid receptor (Homo sapiens) (UniProt P04150). In words: GR-GFP Redistribution (AID 450;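 active means compounds whose dose series gives a full or clear partial fitted curve of increased nuclear translocation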; further: potency means the concentration at half of the fitted maximal effect). The following applies: U2OS GR-GFP nuclear translocation, laser cytometry, 2 h.
For assay [5] the target is unchanged. Briefly: GR-EFC Redistribution (AID 451; calls by dose curve; further: potency means the concentration at half of the fitted maximal effect). The following applies: CHO-K1 GR-EFC translocation, beta-gal luminescence, 2 h. The method in brief: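 CHO-K1 cells expressing nuclear EA and GR-ED fragments of b-gal; compounds titrated up to 46 uM final, 2 h at 37 C. GR nuclear translocation read as complemented b-gal luminescence after 1 h RT detection.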
Assay [6] addresses Mitogen-activated protein kinase 10 (Mus musculus) (UniProt Q61831). Briefly: JNK3 AlphaScreen Assay (AID 530).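 Further: kinase came from lysate of stimulated human HepG2 cells; signal reports phosphorylation of biotinylated GST-cJun 1-79 at Ser73 with 10 µM ATP; on the % scale 0 is the no-effect control and ±100 the full control effect.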 The following applies: JNK3 lysate, c-Jun phosphorylation; series mostly up to 57.1 µM. In outline: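 Activity was read by AlphaScreen after JNK3-containing HepG2 lysate (cytokine pre-activated) phosphorylated biotinylated GST-cJun with 10 uM ATP at room temperature. Phospho-Ser73 cJun antibody with Protein-A acceptor beads provided detection.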

Assay [7] is described as follows: Cell Viability - BJ (AID 421; calls by dose curve;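 further: potency means the concentration at half of the fitted maximal effect; cells exposed to compound for 40 hours at 37 °C before readout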). The following applies: BJ fibroblast viability, qHTS. The method in brief: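 Cytotoxicity as drop in intracellular ATP (CellTiter-Glo, 20 min RT) after 40 hr compound exposure of BJ fibroblasts at 37 °C. Titrations scaled between DMSO and 100 uM tamoxifen, Hill-fitted for AC50.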
A general note: In qHTS, concentration-response curves come from the screen itself.

Assay [8] can be described thus: Cell Viability - Jurkat (AID 426;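 active means dose-dependent loss of cell ATP signal giving a full or clear fitted curve, ranked by lower potency value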; further: potency means the concentration at half of the fitted maximal effect). The following applies: qHTS. In outline: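 Cytotoxicity taken as drop in cellular ATP (CellTiter-Glo luminescence, 20 min room temperature) after 40 hr, 37C treatment of 5000 Jurkat Clone E6-1 cells per well; concentration-response fitted with Hill equation for AC50.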
Assay [9] can be described thus: Cell Viability - Hek293 (AID 427;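 active means compounds whose dose-response curve shows a full or clear partial loss of cell viability, called from curve shape rather than a numeric limit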;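 further: potency means the concentration at half of the fitted maximal effect; cells exposed to compound for 40 hours at 37 °C before reading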). The following applies: qHTS. The method in brief:
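Luminescent ATP content (CellTiter-Glo, 20 min at room temperature) was measured after a 40 hr, 37 °C compound exposure of HEK293 cells. AC50 values came from Hill-equation fits of qHTS concentration-response data normalized to DMSO and 100 uM tamoxifen.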

A short description of assay [10]: Cell Viability - HepG2 (AID 433; calls by dose curve; further: potency means the concentration at half of the fitted maximal effect). The following applies: qHTS. In outline: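 HepG2 cells, 1500 per well, treated 40 hr at 37 °C in complete medium; viability from intracellular ATP by CellTiter-Glo luminescence. Normalized to DMSO and 100 uM tamoxifen; AC50 from Hill fit of qHTS concentration-response.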
The nature of assay [11]: Cell Viability - MRC5 (AID 434; calls by dose curve;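 further: potency means the concentration at half of the fitted maximal effect; potency reflects cytotoxicity seen as loss of intracellular ATP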). The following applies: MRC5 lung fibroblast viability, qHTS. The method in brief: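 ATP luminescence read-out (CellTiter-Glo, 20 min RT) after 40 hr, 37 °C compound exposure of 1500 MRC5 cells/well. Data normalized to DMSO (basal) and 100 uM tamoxifen (100% inhibition); AC50 from standard Hill equation.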
A short description of assay [12]: Cell Viability - SK-N-SH (AID 435; calls by dose curve; further: potency means the concentration at half of the fitted maximal effect). The following applies: SK-N-SH neuroblastoma cell viability qHTS. The method in brief:
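SK-N-SH neuroblastoma cells (1500/well) treated 40 h at 37 °C in complete medium; viability read as cellular ATP by CellTiter-Glo luminescence. Normalized to DMSO and 100 uM tamoxifen; AC50 from Hill fits of qHTS concentration-response.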

Assay [13] in a line: NFAT Signaling Pathway (AID 444).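 Further: carbachol stimulus at about its EC50 of 1 µM final; on the % scale 0 is the no-effect control and ±100 the full control effect.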 The following applies: Jurkat NFAT-bla M1, carbachol, beta-lactamase ratio, 5 h. The method in brief: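 Jurkat cells with NFAT-driven β-lactamase reporter and co-expressed M1 receptor, stimulated with carbachol (final 1 uM, ~EC50), compound titration, 5 h at 37 °C. CCF4 loaded 1 h at RT; 460/530 nm ratio gave %activity and AC50.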
Assay [14] can be described thus: Cell Viability - NIH 3T3 (AID 541; active means well fitted curve in the direction sought with a large enough effect; an effect the other way counts as inactive or inconclusive;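 further: plate controls were DMSO alone for no effect and tamoxifen positive control for full effect; nearly all actives have a fitted effect of over 25% in size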). The following applies: NIH 3T3 cell viability, qHTS; activity change, negative = cytotoxicity: at 92.2 µM (top of the series). The method in brief:
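Intracellular ATP (CellTiter-Glo luminescence, 20 min at room temperature) measured after 40 hr compound exposure at 37 °C of 1000 NIH 3T3 mouse fibroblasts/well in complete medium; AC50 derived by Hill-equation modelling of qHTS concentration-response curves.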

The nature of assay [15]: Cell Viability - HUV-EC-C (AID 542; active means well fitted curve in the direction sought with a large enough effect; an effect the other way counts as inactive or inconclusive; further: on the % scale 0 is the no-effect control and ±100 the full control effect; nearly all actives have a fitted effect of over 35% in size). The following applies: HUV-EC-C endothelial cell viability, qHTS; series mostly up to 92.2 µM. In outline:
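CellTiter-Glo luminescence measured ATP loss in HUV-EC-C cells (1000/well) after 40 hr compound exposure at 37 °C, in complete culture medium. Concentration-response data were Hill-fitted to give AC50.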

Assay [16] in a line: Cell Viability - H-4-II-E (AID 543; active means well fitted curve in the direction sought with a large enough effect; an effect the other way counts as inactive or inconclusive; further: on the % scale 0 is the no-effect control and ±100 the full control effect; nearly all actives have a fitted effect of over 35% in size). The following applies: H-4-II-E rat hepatoma viability; series mostly up to 92.2 µM. In outline:
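CellTiter-Glo luminescence (intracellular ATP) measured after 40 h compound exposure at 37 °C in H-4-II-E rat hepatoma cells seeded at 1500/well. Values are AC50s fitted with the standard Hill equation.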

Assay [17] can be described thus: Cell Viability - SH-SY5Y (AID 544; active means well fitted curve in the direction sought with a large enough effect; an effect the other way counts as inactive or inconclusive;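 further: 0% = DMSO alone and -100% = 100 µM tamoxifen; nearly all actives have a fitted effect of over 55% in size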). The following applies: SH-SY5Y neuroblastoma cell viability; series mostly up to 92.2 µM. The method in brief:
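Cytotoxicity measured via ATP-dependent luciferase luminescence (CellTiter-Glo) following 40 h, 37 °C exposure of 1500 SH-SY5Y cells per well. Concentration-response data were fitted with the standard Hill equation to give AC50.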

Assay [18] is described as follows: Cell Viability - Renal Proximal Tubule (AID 545; active means well fitted curve in the direction sought with a large enough effect; an effect the other way counts as inactive or inconclusive;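 further: 0% = DMSO only and -100% = 100 µM tamoxifen; nearly all actives have a fitted effect of over 40% in size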). The following applies: renal proximal tubule cells viability, primary cells of rat origin; series mostly up to 91.7 µM. The method in brief:
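Rat renal proximal tubule primary cells, 1000/well, exposed to compounds for 40 hr at 37 °C in complete medium; cellular ATP read by CellTiter-Glo luminescence. AC50 from concentration-response fitted with standard Hill equation.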

Assay [19] is described as follows: Cell Viability - Mesenchymal (AID 546; active means well fitted curve in the direction sought with a large enough effect; an effect the other way counts as inactive or inconclusive;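 further: cells exposed to compound for 40 hours before reading; 0% = DMSO only and -100% = 100 µM tamoxifen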). The following applies: mesenchymal cells viability, qHTS; series mostly up to 91.7 µM. The method in brief:
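Human renal mesenchymal cells (glomerulus-derived), 1000 cells/well, 5 hr 37 °C pre-incubation; compound 40 hr, 37 °C; CellTiter-Glo, 20 min RT; luminescence; AC50 via Hill equation.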

Assay [20] has as its target Lysosomal acid glucosylceramidase (Homo sapiens) (UniProt P04062). Briefly: Glucocerebrosidase-p2 (AID 348; in the data active means potency below about 10 µM; further: potency means the concentration at half of the fitted maximal effect). The following applies: purified GBA, blue fluorogenic substrate, 40 min. The method in brief:
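Normal human glucocerebrosidase (0.2 nM) with blue fluorogenic substrate (80 uM final) in citrate/phosphate pH 5.9 with 10mM sodium taurocholate, 0.01% tween-20; 40 min RT, NaOH/glycine stop; fluorescence Ex 365/Em 440; AC50 from a titration from 0.6 nM upwards.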

Where “and” joins values, the source holds several entries; their conditions need not be identical. Equal values may be shown once. Values without a mark were called inactive. Results filed as inconclusive are left out. Calls of active or inactive are those of the source. Unless noted, the call rests on the fitted dose curve; in most records, active means well fitted curve in either direction with a large enough effect (not every such curve was filed as active); inconclusive means small, poorly fitted or top-dose-only effect, or another doubt; inactive means flat fitted curve, though single readings scatter.

Chain of Cytochrome P450 1A2 (Homo sapiens) (P05177 whole entry, looked up): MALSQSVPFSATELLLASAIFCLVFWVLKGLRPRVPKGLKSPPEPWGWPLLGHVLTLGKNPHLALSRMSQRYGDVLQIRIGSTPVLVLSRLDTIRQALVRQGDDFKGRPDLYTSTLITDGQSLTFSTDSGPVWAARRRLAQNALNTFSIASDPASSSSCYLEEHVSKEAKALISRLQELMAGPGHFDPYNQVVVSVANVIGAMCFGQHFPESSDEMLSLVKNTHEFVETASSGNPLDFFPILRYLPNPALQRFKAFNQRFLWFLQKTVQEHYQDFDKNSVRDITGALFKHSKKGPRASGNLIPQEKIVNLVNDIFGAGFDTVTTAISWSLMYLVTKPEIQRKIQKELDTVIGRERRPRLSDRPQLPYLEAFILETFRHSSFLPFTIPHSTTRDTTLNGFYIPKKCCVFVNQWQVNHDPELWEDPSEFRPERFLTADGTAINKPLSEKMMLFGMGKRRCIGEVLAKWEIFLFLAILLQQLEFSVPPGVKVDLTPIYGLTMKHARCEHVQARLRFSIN
Chain of Glucocorticoid receptor (Homo sapiens) (P04150 whole entry, looked up, the tested form may be a part): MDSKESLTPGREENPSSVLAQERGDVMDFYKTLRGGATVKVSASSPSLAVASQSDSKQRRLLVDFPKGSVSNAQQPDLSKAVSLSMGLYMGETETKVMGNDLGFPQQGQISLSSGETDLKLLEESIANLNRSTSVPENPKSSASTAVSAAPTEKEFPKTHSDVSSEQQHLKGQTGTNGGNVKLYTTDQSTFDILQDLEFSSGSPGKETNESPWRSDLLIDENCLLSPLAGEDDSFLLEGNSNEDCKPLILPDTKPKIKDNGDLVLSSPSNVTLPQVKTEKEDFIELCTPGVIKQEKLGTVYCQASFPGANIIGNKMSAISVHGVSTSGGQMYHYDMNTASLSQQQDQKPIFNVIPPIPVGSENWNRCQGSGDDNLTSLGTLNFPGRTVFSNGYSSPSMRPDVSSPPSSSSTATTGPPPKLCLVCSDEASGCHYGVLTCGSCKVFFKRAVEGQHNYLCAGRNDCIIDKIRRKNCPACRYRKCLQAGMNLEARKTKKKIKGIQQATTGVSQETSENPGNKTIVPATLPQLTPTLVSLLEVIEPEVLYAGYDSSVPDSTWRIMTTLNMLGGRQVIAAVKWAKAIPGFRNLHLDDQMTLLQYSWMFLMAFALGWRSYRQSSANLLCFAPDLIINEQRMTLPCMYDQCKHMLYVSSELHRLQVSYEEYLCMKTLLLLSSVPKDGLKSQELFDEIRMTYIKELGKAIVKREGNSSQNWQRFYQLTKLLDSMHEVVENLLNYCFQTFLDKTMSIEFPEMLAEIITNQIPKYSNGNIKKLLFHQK
Chain of Lysosomal acid glucosylceramidase (Homo sapiens) (P04062 whole entry, looked up): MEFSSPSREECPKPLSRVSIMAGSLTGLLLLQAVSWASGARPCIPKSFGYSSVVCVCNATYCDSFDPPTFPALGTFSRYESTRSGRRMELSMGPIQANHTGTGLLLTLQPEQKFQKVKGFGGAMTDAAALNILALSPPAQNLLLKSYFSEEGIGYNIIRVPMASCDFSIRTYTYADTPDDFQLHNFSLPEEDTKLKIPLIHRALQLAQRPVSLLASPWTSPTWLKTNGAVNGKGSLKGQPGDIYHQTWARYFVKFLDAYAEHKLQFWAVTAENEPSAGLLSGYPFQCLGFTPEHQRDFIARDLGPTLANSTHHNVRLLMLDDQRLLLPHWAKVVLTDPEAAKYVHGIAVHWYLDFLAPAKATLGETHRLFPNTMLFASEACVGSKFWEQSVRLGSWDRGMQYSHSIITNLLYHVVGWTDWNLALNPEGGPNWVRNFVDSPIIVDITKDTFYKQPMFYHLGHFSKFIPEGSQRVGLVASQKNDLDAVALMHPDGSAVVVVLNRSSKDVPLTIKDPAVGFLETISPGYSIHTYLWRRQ

Take `CCCCN(CCCC)CCCOC(=O)c1ccc(N)cc1`: in [1] (at 17.2 µM (top of the series)), the activity change, negative = inhibition was -6.24% and -3.31%. Moreover, the Potency was 10 µM (active) in [2], above 20.6 µM in [4] and above 20.6 µM in assay [5]. Also, the activity, negative = inhibition in assay [3] (at 17.2 µM (top of the series)) is -8.33% and 3.52%. In [6], the Potency result is “inactive”.
Turning to `Cc1cc(CC(=O)O)n(C)c1C(=O)c1ccc(Cl)cc1`, the activity change, negative = inhibition in assay [1] (at 17.2 µM (top of the series)) is 2.5%; in assay [13] (at 17.2 µM (top of the series)) it was 1.18%. The Potency in assay [7], in assay [8], in assay [9], in [10], in assay [11] and in [12] was above 92 µM throughout. Besides, the Potency in assay [4] and in [5] was above 20.6 µM each time. Further, the activity, negative = inhibition in assay [3] (at 17.2 µM (top of the series)) is 8.99%. For the same compound, the Potency entry in assay [6], in assay [14], in [15], in assay [16], in [17] and in assay [18] was “inactive” in each case. Moreover, the compound was classed as inactive in assay [19].
Turning to `Cc1cccc(Nc2cc(Cl)nc(SCC(=O)O)n2)c1C`, the Potency in assay [20] is above 11.4 µM; in [4], above 46 µM; in assay [5], > 46 µM and > 9.22 µM. The values for the activity change, negative = inhibition in assay [1] (at 7.69 µM (top of the series)), in [13] (at 7.69 µM (top of the series)) and in [6] were 3.12%, 11.7% and 0.662% [at 11.4 µM], respectively. Also, in [2], the Potency entry was “inactive”. Besides, in [3] (at 7.69 µM (top of the series)), the activity, negative = inhibition is 0.678%.
Consider `CC(C)C(=O)c1c(C(C)C)nn2ccccc12`, for which the results for the activity change, negative = inhibition in assay [1] (at 38 µM (top of the series)) and in [13] (at 38 µM (top of the series)) were -2.6% and -1.94%, respectively. Moreover, in assay [2], the Potency was 1.26 µM (active) and 631 nM (active). In assay [3] (at 38 µM (top of the series)), the activity, negative = inhibition is 2.52%. Further, in assay [6], the Potency entry was “inactive”.
Regarding `CNCCCC1c2ccccc2C=Cc2ccccc21`, the activity change, negative = inhibition in [1] (at 17.2 µM (top of the series)) was -3.44% and 2.28%; in [13] (at 17.2 µM (top of the series)) it was -94% (active). The Potency entry in assay [2] and in [6] was “inactive” throughout. The activity, negative = inhibition in assay [3] (at 17.2 µM (top of the series)) was -10.4% and -15.8%; in assay [3] (at 38 µM (top of the series)) it was -9.63%. Besides, the Potency was > 46 µM and > 20.6 µM in [4]; > 46 µM and > 20.6 µM in assay [5].
